esBAF inh = Bmi1 luciferase reporter increase in mESCs, primary screen, esBAF inhibitor project, mouse ES cells, Bmi1 luciferase knock-in, single point; 24 h; 100% = twice the neutral-well signal; reporter increase, % at 12.5 µM; actives 2% (n = 350,000); in the data active = activation above about 40%; inconclusive = no clear call, values can overlap the other calls;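 also: a rise in the Bmi1 reporter signal indicates esBAF inhibition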
Rtt109 HAT inh = inhibitors of C. albicans Rtt109/Vps75 HAT, primary screen, biochemical, ThioGlo CoA-SH fluorescence, plate reader; Histone acetyltransferase RTT109 (Candida albicans (strain SC5314 / ATCC MYA-2876)), …; purified Rtt109/Vps75, 4 h; inhibition, % at 34.9 µM; actives 0.16% (n = 330,000);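 active = inhibition of at least 50% in every replicate; inconclusive = best replicate reaches 50% inhibition but some replicates fall short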
CDK5 p35 inh = inhibitors of human CDK5/p35 kinase, primary screen, biochemical, single concentration; Recombinant CDK5/p35, ADP-Glo luminescence, 60 min; Cyclin-dependent kinase 5 (Homo sapiens) + Cyclin-dependent kinase 5 activator 1 (Homo …; inhibition, % at 10 µM; actives 0.01% (n = 330,000); AID 488839, 2010;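 active = highest replicate inhibition of at least 50% and at least 75% of replicates reaching 50%; inconclusive = only one of the two criteria met; inactive = both criteria failed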
DYRK1A inh = rat Dyrk1A kinase inhibitors, primary screen, biochemical, single point, plate reader; actives 0.43% (n = 310,000); inhibition, % at 12.5 µM; ADP-Glo luminescence, NFATc1 peptide; AID 504441, 2011; in the data active = inhibition above about 50%
SMARCA2 act = SMARCA2 (BRM) function activators, primary screen, cell-based, luminescence, high throughput | activation, % at 9.1 µM | actives 1% (n = 370,000) | MG213 cells, MMTV-luciferase reporter, dexamethasone, overnight; in the data active = activation above about 7.8%
dFosB activator = activators of delta FosB homodimer, primary screen, biochemical, fluorescence polarization, TAMRA-CDK5 oligo, single point; AID 493131, 2011; Protein FosB (Mus musculus), P13346; purified delta FosB; percent of positive-control signal above neutral wells; actives 0.99% (n = 340,000); activation, % at 25 µM;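 active = mean activation above about 17%, with every replicate also reaching it, limit read from the data, passing the limit was not always enough; inconclusive = only one of the two conditions met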
Target sequence (P13346 whole entry, looked up): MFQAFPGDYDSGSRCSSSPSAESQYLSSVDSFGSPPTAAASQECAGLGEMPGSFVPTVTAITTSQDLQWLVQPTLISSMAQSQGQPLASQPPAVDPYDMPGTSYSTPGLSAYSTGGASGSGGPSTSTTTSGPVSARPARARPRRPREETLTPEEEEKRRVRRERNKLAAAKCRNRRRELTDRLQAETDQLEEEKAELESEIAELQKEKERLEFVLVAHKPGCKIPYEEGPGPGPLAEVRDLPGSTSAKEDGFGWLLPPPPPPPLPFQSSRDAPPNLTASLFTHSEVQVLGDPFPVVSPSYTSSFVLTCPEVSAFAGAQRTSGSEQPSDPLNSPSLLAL
SMARCA2 act conf = SMARCA2 (BRM) function activators, confirmation, cell-based, luminescence, triplicate | AID 652260, 2013 | actives 30% (n = 3,500) | activation, % at 9.1 µM | shares compounds with SMARCA2 act | MG213 cells, MMTV-luciferase with dexamethasone, overnight; MG213 cells expressing E1A, Rb sequestered; DMSO wells 0%, reference activator 100%;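 active = activation above its plate's cutoff, the mean activation of tested wells plus 3 SD, cut at about 7.9% in these data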
VP16 Luc act = GAL4-VP16 luciferase reporter activation, counter-screen for SMARCA2 (BRM) activator project, cell-based, pG5luc, luminescence, high throughput; shares compounds with SMARCA2 act; HEK293 GAL4-VP16 pG5luc reporter; scaled: DMSO wells 0%, SAHA wells 100%; activation, % at 9.1 µM; actives 41% (n = 3,500); AID 686939, 2013;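 active = activation above the solvent-only control well mean plus 3 SD, averaged across control plates, cut at about 5.2% in these data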
A number is an active result; . = inactive; ? = inconclusive; / = no result given. Sampled rows, rich in hits. Any-hit rate of the full collection: about 3.2%.

SMILES	esBAF inh	Rtt109 HAT inh	CDK5 p35 inh	DYRK1A inh	SMARCA2 act	dFosB activator	SMARCA2 act conf	VP16 Luc act
Cc1nc(-c2ccc(NC(=O)C3CC3)cc2)cs1	49	.	.	.	8.2	.	9.7	8.9
COC(=O)c1cc(OC)c(OC)cc1NC(=O)c1ccccc1	.	.	.	.	.	.	/	/
O=C(c1cc(Cl)ccc1Cl)N1CCOCC1	.	.	.	.	11	.	8.2	.
O=C(Nc1nc2ccccc2n1CCN1CCOCC1)c1ccc(Cl)cc1	.	.	.	/	8.0	.	.	.
O=C(CCSCc1ccccc1F)N1CCN(c2ccccn2)CC1	/	.	.	.	12	.	.	5.7
CC(C)(C)C(=O)NCc1ccc(C(=O)CSc2nnc3n2CCCCC3)s1	.	/	/	/	.	/	/	/
COc1ccc(-n2nc3cc(C)c(N)c(Br)c3n2)cc1	.	.	.	.	8.4	.	11	11
C[C@H]1CN([C@@H](C)CO)C(=O)c2cc(-c3ccccc3)cnc2O[C@@H]1CN(C)C(=O)c1ccccn1	.	/	/	/	/	/	/	/
CC(C)(C)OC(=O)N1CCC(CNC(=O)c2ccccc2)CC1	/	.	.	.	8.8	.	.	.
O=C(O)c1cccc(Oc2ccccc2[N+](=O)[O-])c1	.	.	.	.	12	.	.	.
Cc1cc(C(=O)N2CCC2(C)C(=O)NS(=O)(=O)c2cccc(Cl)c2)nn1C (configuration not stated)	.	/	/	/	8.1	/	.	.
CC(O)CNc1nc2c(c(=O)n(Cc3ccccc3)c(=O)n2C)n1C (configuration not stated)	.	.	.	.	9.7	.	.	.
COCC(=O)Nc1ccc2c(c1)C(=O)N(C)[C@H]1CC[C@@H](CC(=O)NCCc3ccccc3)O[C@@H]1CO2	.	/	/	/	/	/	/	/
CCOc1cccc(-c2c(C(=O)N/N=C/c3sccc3C)nnn2-c2nonc2N)c1	.	.	.	.	.	.	/	/
C[C@@H]1CN([C@@H](C)CO)C(=O)c2cc(NC(=O)Nc3cccc4ccccc34)ccc2O[C@H]1CN(C)C(=O)Nc1ccccc1	.	/	/	/	/	/	/	/
CCn1cc(CNC(=O)NC2CCCCC2)c(C)n1	/	.	.	.	12	.	.	.
COc1cccc(-c2cnc(C(O)c3ccccc3)[nH]2)c1 (configuration not stated)	.	/	/	/	9.2	/	.	8.7
Cc1c(C(=S)Nc2ccccc2)cnn1-c1ccccc1	/	.	.	.	.	.	/	/
Cc1cccc(NC(=S)NNC(=O)c2csc(C)c2)c1	/	.	.	.	9.2	.	8.0	7.5
O=c1c2ccccc2nc2sc(Nc3ccc(F)cc3)nn12	?	.	.	.	.	.	/	/
COc1ccc(N2C(N)=C(C#N)C(c3cccnc3)C3=C2CC(C)(C)CC3=O)cc1 (configuration not stated)	.	.	.	.	.	.	/	/
COc1ccc(-c2csc(N3CCN(C(=O)c4ccccc4)CC3)n2)cc1	.	.	.	.	.	.	/	/
COCC(=O)N1C[C@H](C)[C@H](OC)CN(C)C(=O)c2ccc(NC(=O)c3ccc(F)cc3)cc2OC[C@@H]1C	.	/	/	/	/	/	/	/
N#C/C(=C/c1cccs1)c1nc2ccccc2[nH]1	134	.	.	.	9.3	.	24	.
O=C1CCCC2=C1C(c1ccco1)Nc1ccc3ccccc3c12 (configuration not stated)	.	.	.	.	20	.	8.3	.
SMILES	esBAF inh	Rtt109 HAT inh	CDK5 p35 inh	DYRK1A inh	SMARCA2 act	dFosB activator	SMARCA2 act conf	VP16 Luc act
COc1cccc(NC(=O)CSc2nc3ccccc3c(=O)n2Cc2cccs2)c1	/	.	.	.	8.9	.	.	.
Cc1nn2cc(-c3ccc(Cl)cc3)nc2s1	.	.	.	.	8.7	.	.	10
CC(=O)N1CCN(C(=O)c2cc3ccccc3o2)CC1	.	.	.	.	.	.	/	/
CCCCC#Cc1ccccc1COC[B-](F)(F)F	/	/	/	/	17	/	7.9	5.9
CCC(CC)c1nnc(NC(=O)c2ccc3c(c2)OCO3)s1	58	.	.	.	10	.	.	6.6
Cc1ccc(NC(=O)Nc2ncccc2C)cc1	/	.	.	.	.	.	/	/
Cc1ccc2nc(-c3cccc(Br)c3)c(Cc3ccccc3)n2c1	.	/	/	/	10	/	.	.
O=[N+]([O-])c1ccc(OCCCOc2cccc3cccnc23)cc1	.	.	.	.	.	.	/	/
O=c1cc(-c2ccccc2)oc2cc(O)ccc12	?	.	.	.	.	.	/	/
CCOc1ccc(N2C(=O)CC(SCCN)C2=O)cc1 (configuration not stated)	.	.	.	.	14	.	7.8	9.6
CCOc1cc(/C=C2\CN(CC)C/C(=C\c3ccc(O)c(OCC)c3)C2=O)ccc1O	.	.	.	.	10	.	.	.
Brc1ccc2nc(-c3ccco3)c(Cc3ccccc3)n2c1	.	/	/	/	10	/	.	.
C/C=C/c1ccc2c(c1)O[C@H](CN(C)C(=O)COC)[C@H](C)CN([C@H](C)CO)S2(=O)=O	.	/	/	/	/	/	/	/
CC1CCN(c2nc3ccc(C(=O)NCCCN4CCCCC4)cc3s2)CC1	61.7	.	.	.	12.3	.	.	17.3
Oc1ccc(/C=N/Nc2cc(N3CCCC3)nc(N3CCCC3)n2)cc1	.	.	.	.	.	.	/	/
O=C(CCOc1ccccc1F)N1CCN(c2ccccc2O)CC1	/	.	.	.	10	.	.	9.1
CC(C)(C)NC(=O)NC(=O)COc1ccccc1C#N	.	.	.	.	9.7	.	.	12
O=C(CSc1nnc(-c2ccccc2)o1)Nc1ccccc1F	.	.	.	.	.	.	/	/

Bioassay records: PubChem, several laboratories
